Reference: PubChem BioAssay
Records with an inconclusive call do not appear. Activity calls are given as the source filed them. Rule as the data show it, unless noted: active = inhibition above about 80%; inactive = the rest.

What was measured:
[1] = target: ATP-dependent translocase ABCB1 (Homo sapiens) (UniProt P08183); assay: P-glycoprotein substrate transport blockade – cell-based (AID 377; in the data active = fluorescence slope change above about 50%); settings: MDR1-expressing cells, fluorescent substrate accumulation slope; stronger effect = higher value; concentration not given here
[2] = compounds altering viability of human ES cells (AID 493140; call rule not given here;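 also: cells exposed to compounds for four days before counting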); settings: human embryonic stem cell survival screen; stronger effect = higher value
[3] = compounds altering Cy5-DNA-NS3h complex signal – biochemical, LOPAC1280, artefact control for HCV NS3 helicase inhibitor project (AID 687037; call rule not given here); settings: Cy5-DNA-NS3h complex fluorescence interference counterscreen
[4] = growth inhibition, single agent or in combination, cell-based, chromothripsis tumors, cisplatin or BGB combos (AID 1671449); settings: LFS_MB_P medulloblastoma cells;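 also: cells exposed for 96 hours; 0% = vehicle DMSO and 100% = killing by high DMSO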
[5] = growth inhibition, single agent and combos, cell-based, chromothripsis tumors, cisplatin or BGB combos (AID 1671450); settings: HDN33 neuroblastoma cells, stronger effect = higher value;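 also: cells exposed to compound for four days; 0% = vehicle DMSO and 100% = cell killing by high DMSO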
[6] = growth inhibition, single agents and combos, ICB984, cell-based, cisplatin or BGB combos, synergistic combos for chromothripsis tumors (AID 1671451; call rule not given here;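 also: cells exposed for 96 hours before readout; 0% = vehicle DMSO and 100% = killing by high DMSO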); settings: ICB984 medulloblastoma cells, drug combinations, stronger effect = higher value
[7] = growth inhibition, single agents and combos, HTB85, cell-based, BGB or cisplatin IC20 combos, synergistic combos for chromothripsis tumors (AID 1671453); settings: HTB85 osteosarcoma cells, drug combinations, stronger effect = higher value;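 also: cells exposed for 96 hours before readout; 0% = vehicle DMSO and 100% = high DMSO killing control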
[8] = growth inhibition, MDA-MB-436, cell-based, BGB or cisplatin combos, synergistic combos for chromothripsis tumors (AID 1671458; call rule not given here;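 also: cells exposed for 96 hours; 0% = vehicle DMSO and 100% = killing by high DMSO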); settings: MDA-MB-436 breast carcinoma growth inhibition, drug combinations, stronger effect = higher value
[9] = BT084 cell growth, single and combined drugs, ICGC_MB145, cisplatin and BGB IC40 combos (AID 1671461); settings: BT084 medulloblastoma cells, drug combinations, stronger effect = higher value;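 also: cells exposed to drugs for 96 hours; 0% = vehicle DMSO and 100% = high DMSO full killing control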
[10] = RCMB18 cell growth, single agent and combined, cisplatin and BGB IC40 combos (AID 1671462); settings: RCMB18 medulloblastoma cells, stronger effect = higher value;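 also: cells exposed to compound for four days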
[11] = CRL1545 cell growth, single agent and combined, cisplatin and BGB IC20 combos (AID 1671464); settings: CRL1545 osteosarcoma cells, stronger effect = higher value;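 also: cells exposed to compound for 96 hours before readout; 0% = vehicle DMSO and 100% = high DMSO killing control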
[12] = system: Aerobactin synthetase IucA (Klebsiella pneumoniae); assay: inhibition of K. pneumoniae IucA enzyme – biochemical, Tocris library, absorbance (AID 1345561; call rule not given here;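 also: 100% = enzyme without compound and 0% = no enzyme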); settings: purified IucA enzyme assay, absorbance (OD) read-out; stronger effect = lower value;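 tested at 8 µM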
[13] = viability loss in pontine glioma line – cell-based, SU-DIPG-XVII, MIPE5.0, CellTiter-Glo, qHTS, dose response (AID 1347060; cut-off not given, nearly all actives have AC50 up to about 26 µM); settings: CellTiter-Glo ATP luminescence
[14] = JHH-DIPG-1 glioma cell viability, MIPE5.0 library, CellTiter-Glo luminescence, qHTS (AID 1347067; cut-off not given, nearly all actives have AC50 up to about 26 µM;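 also: cells exposed to compound for 48 hours before readout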); settings: JHH-DIPG-1 glioma viability, CellTiter-Glo ATP luminescence
[15] = growth inhibition of DIPG cells – cell-based, MIPE5.0 library, qHTS (AID 1347068; cut-off not given, nearly all actives have IC50 up to about 30 µM); settings: SU-DIPG-XXV viability
[16] = viability loss in pontine glioma line – cell-based, SU-DIPG-IV, MIPE4.0, CellTiter-Glo, qHTS, dose response (AID 1347063; cut-off not given, nearly all actives have AC50 up to about 30 µM;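 also: compound exposure lasted 48 hours before the viability readout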); settings: CellTiter-Glo ATP luminescence
[17] = growth inhibition of DIPG cells – cell-based, MIPE4.0 library, CellTiter-Glo luminescence, qHTS (AID 1347066; cut-off not given, nearly all actives have AC50 up to about 30 µM;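 also: cells exposed to compound for 48 hours before readout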); settings: SU-DIPG-VI viability, CellTiter-Glo ATP luminescence
[18] = at 0.5 µM, stronger effect = higher value
[19] = measured here: combination with BGB IC20, at 0.005 µM
[20] = measured here: combination with BGB IC40, at 0.005 µM
[21] = measured here: combination with BGB IC40, at 0.05 µM
[22] = measured here: combination with cisplatin, at 0.5 µM, stronger effect = higher value
[23] = measured here: combination with cisplatin, at 5 µM, stronger effect = higher value
[24] = measured here: with BGB IC20 combination, at 0.5 µM
[25] = measured here: with cisplatin IC20 combination, at 0.5 µM
[26] = measured here: 5 uM single agent, at 5 µM
[27] = measured here: with BGB IC20, at 0.5 µM
[28] = measured here: with BGB IC20, at 5 µM
[29] = measured here: with cisplatin IC20, at 0.5 µM
[30] = measured here: with cisplatin IC20, at 5 µM
[31] = measured here: BGB combination, at 0.5 µM
[32] = measured here: BGB combination, at 5 µM
[33] = measured here: cisplatin combination, at 0.5 µM
[34] = measured here: cisplatin combination, at 5 µM
[35] = cisplatin combination, at 0.5 µM
[36] = measured here: BGB IC40 combination 0.05 uM, at 0.05 µM
[37] = measured here: BGB IC40 combination, at 0.05 µM
[38] = measured here: combination with cisplatin, at 0.5 µM

Chain of ATP-dependent translocase ABCB1 (Homo sapiens) (P08183 whole entry, looked up): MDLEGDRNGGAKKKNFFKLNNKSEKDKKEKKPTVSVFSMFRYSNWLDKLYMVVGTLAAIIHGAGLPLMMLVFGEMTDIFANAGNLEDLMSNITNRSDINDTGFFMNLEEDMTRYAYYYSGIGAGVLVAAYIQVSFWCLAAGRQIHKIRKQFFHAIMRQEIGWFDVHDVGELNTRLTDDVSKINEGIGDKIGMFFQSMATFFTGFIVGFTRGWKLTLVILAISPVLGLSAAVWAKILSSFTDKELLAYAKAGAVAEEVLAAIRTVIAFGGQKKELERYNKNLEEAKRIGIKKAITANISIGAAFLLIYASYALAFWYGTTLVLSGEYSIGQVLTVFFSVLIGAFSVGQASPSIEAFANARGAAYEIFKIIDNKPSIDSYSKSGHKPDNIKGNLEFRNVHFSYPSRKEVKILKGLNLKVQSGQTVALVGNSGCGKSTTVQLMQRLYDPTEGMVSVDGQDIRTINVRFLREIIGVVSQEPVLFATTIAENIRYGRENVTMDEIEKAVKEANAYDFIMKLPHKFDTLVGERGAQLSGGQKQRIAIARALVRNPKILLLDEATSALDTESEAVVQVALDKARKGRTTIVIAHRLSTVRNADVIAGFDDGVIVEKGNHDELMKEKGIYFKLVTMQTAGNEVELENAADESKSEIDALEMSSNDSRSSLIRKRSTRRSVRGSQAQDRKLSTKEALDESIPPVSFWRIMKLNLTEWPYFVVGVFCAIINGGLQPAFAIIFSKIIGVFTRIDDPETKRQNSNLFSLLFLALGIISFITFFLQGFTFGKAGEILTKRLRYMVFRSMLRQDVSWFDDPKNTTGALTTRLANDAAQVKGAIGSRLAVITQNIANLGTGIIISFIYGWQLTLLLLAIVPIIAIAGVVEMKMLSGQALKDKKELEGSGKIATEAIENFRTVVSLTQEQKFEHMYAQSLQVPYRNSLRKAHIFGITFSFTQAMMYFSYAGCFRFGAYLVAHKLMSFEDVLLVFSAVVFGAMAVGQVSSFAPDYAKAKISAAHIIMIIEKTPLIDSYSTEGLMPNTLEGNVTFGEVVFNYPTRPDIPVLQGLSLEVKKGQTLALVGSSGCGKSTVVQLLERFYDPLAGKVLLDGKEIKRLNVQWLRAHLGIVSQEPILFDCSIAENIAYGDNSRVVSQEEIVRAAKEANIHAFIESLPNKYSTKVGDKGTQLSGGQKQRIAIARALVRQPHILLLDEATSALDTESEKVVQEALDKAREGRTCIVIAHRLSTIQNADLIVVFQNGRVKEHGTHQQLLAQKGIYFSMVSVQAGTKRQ

## CCn1nc(C(=O)O)c(=O)c2cc3c(cc21)OCO3
[1]
  fluorescence slope change: 14.5% (inactive)
[2]
  survival: 2.42 (inactive)
[3]
  fluorescence ratio (interference): 1 (inactive)
[4]; [18]
  inhibition: -4.36% (inactive)
[4]; [19]
  inhibition: -22%
[4]; [20]
  inhibition: -16.5%
[4]; [21]
  inhibition: -12.9%
[4]; [22]
  inhibition: -13.6%
[4]; [23]
  inhibition: -41.5%
[5]; BGB combo, at 5 µM
  inhibition: -23.8%
[5]; at 0.5 µM
  inhibition: -7.41% (inactive)
[5]; cisplatin combo, at 5 µM
  inhibition: -10.5%
[5]; [24]
  inhibition: -15.2%
[5]; [25]
  inhibition: -1.32%
[5]; single agent, at 5 µM
  inhibition: -41.5%
[6]; BGB IC20 combo, at 0.005 µM
  inhibition: -15.8%
[6]; BGB IC40 combo, at 0.005 µM
  inhibition: -16.7%
[6]; BGB IC40 combo, at 0.05 µM
  inhibition: -9.96%
[6]; at 0.5 µM
  inhibition: -5.52% (inactive)
[6]; cisplatin combo, at 0.05 µM
  inhibition: -9.96%
[6]; cisplatin combo, at 0.5 µM
  inhibition: -1.52%
[6]; cisplatin combo, at 5 µM
  inhibition: -43.4%
[6]; [26]
  inhibition: -20.7%
[7]; at 0.5 µM
  inhibition: -28.8% (inactive)
[7]; [27]
  inhibition: -63%
[7]; [28]
  inhibition: 5.32%
[7]; [29]
  inhibition: -29.8%
[7]; [30]
  inhibition: -12.6%
[7]; single agent, at 5 µM
  inhibition: -6.73%
[8]; at 0.5 µM
  inhibition: -10.8% (inactive)
[8]; [31]
  inhibition: -3.35%
[8]; [32]
  inhibition: -16.6%
[8]; [33]
  inhibition: -23.3%
[8]; [34]
  inhibition: -13.2%
[9]; at 0.5 µM
  inhibition: -21.7% (inactive)
[9]; [35]
  inhibition: -15.5%
[9]; cisplatin combination, at 5 µM
  inhibition: -34.6%
[9]; [36]
  inhibition: -12.7%
[9]; single agent, at 5 µM
  inhibition: -10.2%
[10]; at 0.5 µM
  inhibition: -22.9% (inactive)
[10]; cisplatin combo, at 5 µM
  inhibition: -5.51%
[10]; [37]
  inhibition: -14.3%
[10]; [38]
  inhibition: -7.95%
[10]; single agent, at 5 µM
  inhibition: -10.2%
[11]; at 0.5 µM
  inhibition: -33.4% (inactive)
[11]; [24]
  inhibition: -23%
[11]; [25]
  inhibition: -38.6%
[11]; single agent, at 0.05 µM
  inhibition: 5.27%
[11]; single agent, at 5 µM
  inhibition: 10.4%

## O=C(/C=C/c1ccc(O)c(O)c1)OCCc1ccccc1
[3]
  fluorescence ratio (interference): 1 (inactive)
[12]
  remaining activity: 122% (inactive)

## CC[C@H]1OC(=O)[C@H](C)[C@@H](O[C@H]2C[C@@](C)(OC)[C@@H](O)[C@H](C)O2)[C@H](C)[C@@H](O[C@@H]2O[C@H](C)C[C@H](N(C)C)[C@H]2O)[C@](C)(O)C[C@@H](C)C(=O)[C@H](C)[C@@H](O)[C@]1(C)O
[1]
  fluorescence slope change: 76.3% (active)
[13]
  outcome: inactive
[14]
  outcome: inactive
[15]
  outcome: inactive

## O=c1c(O)c(-c2ccc(O)c(O)c2)oc2cc(O)ccc12
[16]
  AC50: 18.7 µM (active)
[17]
  AC50: 29.6 µM (active)
[4]; [18]
  inhibition: -6.56% (inactive)
[4]; [19]
  inhibition: -16.9%
[4]; [20]
  inhibition: 5.59%
[4]; [21]
  inhibition: 5.54%
[4]; [22]
  inhibition: -17.1%
[4]; [23]
  inhibition: 11%
[5]; BGB combo, at 5 µM
  inhibition: -4.9%
[5]; at 0.5 µM
  inhibition: 4.36% (inactive)
[5]; cisplatin combo, at 5 µM
  inhibition: 3.02%
[5]; [24]
  inhibition: -4.05%
[5]; [25]
  inhibition: 5.86%
[5]; single agent, at 5 µM
  inhibition: -1.94%
[6]; BGB IC20 combo, at 0.005 µM
  inhibition: -15.9%
[6]; BGB IC40 combo, at 0.005 µM
  inhibition: -16.9%
[6]; BGB IC40 combo, at 0.05 µM
  inhibition: -3.67%
[6]; at 0.5 µM
  inhibition: -24.7% (inactive)
[6]; cisplatin combo, at 0.05 µM
  inhibition: -3.67%
[6]; cisplatin combo, at 0.5 µM
  inhibition: -43.4%
[6]; cisplatin combo, at 5 µM
  inhibition: -7.32%
[6]; [26]
  inhibition: -7.82%
[7]; at 0.5 µM
  inhibition: 3.31% (inactive)
[7]; [27]
  inhibition: -8.35%
[7]; [28]
  inhibition: 3.71%
[7]; [29]
  inhibition: 14.6%
[7]; [30]
  inhibition: 6.28%
[7]; single agent, at 5 µM
  inhibition: 8.35%
[8]; at 0.5 µM
  inhibition: -7.38% (inactive)
[8]; [31]
  inhibition: 5.2%
[8]; [32]
  inhibition: -2.65%
[8]; [33]
  inhibition: -24.9%
[8]; [34]
  inhibition: 5.5%
[9]; at 0.5 µM
  inhibition: -4.39% (inactive)
[9]; [35]
  inhibition: -0.071%
[9]; cisplatin combination, at 5 µM
  inhibition: -26.8%
[9]; [36]
  inhibition: 5.57%
[9]; single agent, at 5 µM
  inhibition: -4.55%
[10]; at 0.5 µM
  inhibition: -4.12% (inactive)
[10]; cisplatin combo, at 5 µM
  inhibition: 18.3%
[10]; [37]
  inhibition: 21.3%
[10]; [38]
  inhibition: -7.15%
[10]; single agent, at 5 µM
  inhibition: -9.89%
[11]; at 0.5 µM
  inhibition: -3.43% (inactive)
[11]; [24]
  inhibition: -7.45%
[11]; [25]
  inhibition: -1.43%
[11]; single agent, at 0.05 µM
  inhibition: 31.3%
[11]; single agent, at 5 µM
  inhibition: 6.36%
